The list is not random: actives were taken first. Their share in the collection is about 4.5%.
Rtt109 Vps75 = inhibitors of Candida albicans Rtt109/Vps75 histone acetyltransferase; inhibition, % at 34.9 µM; Q5AAJ8; purified Rtt109/Vps75, ThioGlo CoA-SH fluorescence, 4 h; AID 540336; hit rate 0.16% among 330,000;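 active = inhibition of at least 50% in every replicate; inconclusive = best replicate reaches 50% inhibition but some replicates fall short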
Target sequence (Q5AAJ8 whole entry, looked up): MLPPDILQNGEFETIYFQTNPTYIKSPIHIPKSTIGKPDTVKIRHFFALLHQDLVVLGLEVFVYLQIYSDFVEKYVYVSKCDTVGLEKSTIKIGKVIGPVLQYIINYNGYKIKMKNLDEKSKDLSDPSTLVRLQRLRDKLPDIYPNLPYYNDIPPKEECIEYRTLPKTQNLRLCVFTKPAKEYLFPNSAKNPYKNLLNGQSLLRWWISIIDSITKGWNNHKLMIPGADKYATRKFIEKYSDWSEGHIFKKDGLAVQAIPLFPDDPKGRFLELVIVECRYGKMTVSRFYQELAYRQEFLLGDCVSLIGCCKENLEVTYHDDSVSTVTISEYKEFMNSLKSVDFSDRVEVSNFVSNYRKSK
Rce1 inhib = inhibitors of yeast Ras-converting enzyme | calls only | hit rate 0.27% among 290,000 | yeast membranes, quenched prenylated peptide cleavage fluorescence | Q03530;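 active = fall in fluorescence gain of 50% or more versus controls, with final raw signal at or below 3038400; inconclusive = same 50% fall but final raw signal above 3038400; inactive = fall in fluorescence gain under 50%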;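 also: plate controls were neutral control wells for no effect and wells lacking membranes for full effect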
HDAC3 inh = inhibitors of human histone deacetylase 3; hit rate 0.15% among 320,000; recombinant HDAC3, fluorogenic peptide/trypsin coupled, fluorescence; O15379; inhibition, % at 8.3 µM; in the data active = inhibition above about 26%, passing the limit was not always enough; inconclusive = no clear call, values can overlap the other calls
GRK2 aptamer HTS = blocks RNA aptamer binding to human GRK2 | bead flow cytometry, FAM-aptamer displacement from GRK2 | hit rate 0.59% among 330,000 | AID 488847 | inhibition of aptamer binding, % at 10 µM;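 active = inhibition of aptamer binding above 40%, roughly 3 SD of noise, on plates passing a quality check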;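 also: median bead fluorescence of bound FAM aptamer so fluorescent compounds give negative values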
Efflux pump inh = blocks antifungal efflux pumps in multiplex yeast assay; S. cerevisiae Candida pump triplex, Nile Red efflux; inhibition, % at 10 µM; hit rate 0.44% among 330,000;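 active = plate passing quality check with inhibition over a set limit, or well fluorescence over plate mean plus 4 SD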;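 also: Nile Red retained in pooled yeast measured as flow cytometry median fluorescence; 0% = buffer negative control and 100% = Enniatin B positive control; higher means more Nile Red kept so more efflux inhibition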
ALR inh = inhibitors of human sulfhydryl oxidase ALR | P55789 | purified ALR, DTT oxidation, H2O2 HRP-luminol luminescence | inhibition, % (test concentration not listed) | hit rate 3.8% among 290,000;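 active = mean replicate inhibition above about 79%, with every replicate also reaching it, limit read from the data; inconclusive = only one of the two criteria met; inactive = mean below limit and not every replicate reaching it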
Target sequence (P55789 whole entry, looked up): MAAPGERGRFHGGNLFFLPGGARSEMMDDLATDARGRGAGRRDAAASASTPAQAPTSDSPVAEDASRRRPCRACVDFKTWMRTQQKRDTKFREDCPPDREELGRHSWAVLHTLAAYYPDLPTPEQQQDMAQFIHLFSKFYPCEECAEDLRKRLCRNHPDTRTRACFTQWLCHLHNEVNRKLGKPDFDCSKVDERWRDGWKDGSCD
GRK2 inh confirm = confirmation of human GRK2 inhibitors displacing RNA aptamer; shares compounds with GRK2 aptamer HTS; hit rate 4% among 2,000; aptamer displacement, % at 10 µM; AID 504451; bead-bound GRK2, FAM-aptamer displacement, flow cytometry;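 active = aptamer displacement above 40%, near three times the noise of non-fluorescent compounds, on plates passing quality checks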;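 also: negative values mostly reflect intrinsic compound fluorescence rather than true enhancement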
Aptamer quench 1 = fluorescent aptamer quenching in GRK2 counter-screen dose response. shares compounds with GRK2 aptamer HTS. Fluorescent RNA aptamer beads, flow cytometry; hits give high values. fluorescence change (kMESF span), kMESF (test concentration not listed). 110 tested, under 10 active. AID 504521;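 active = compounds whose bead fluorescence drops by more than 37 kMESF across the dose range, marking them as dye quenchers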
FAM quench CP1 = counter-screen for GRK2 aptamer inhibitors: fluorescent aptamer quenchers; Carboxyfluorescein RNA aptamer on beads, flow cytometry quenching; hits give low values; fluorescence response (% of DMSO), % at 10 µM; AID 504580; 2,000 tested, under 10 active; shares compounds with GRK2 aptamer HTS;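 active = compounds that quench the bead-bound fluorescent RNA probe, cutting fluorescence to under half of the solvent control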;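 also: counterscreen run without GRK2 so only probe quenching by compound is measured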
* = called active by the depositor; i = inactive; u = inconclusive; x = no result shown.

SMILES	Rtt109 Vps75	Rce1 inhib	HDAC3 inh	GRK2 aptamer HTS	Efflux pump inh	ALR inh	GRK2 inh confirm	FAM quench CP1	others
CC(C)(C)OC(=O)[C@H](Cc1ccccc1)NC(=O)c1[nH]cnc1C(=O)Nc1cccc(Cl)c1	0	i	2	0	0	-9	-2	98
CCN(CC)C(=O)Cn1cc(C(=O)C(=O)Nc2ccc3c(c2)OCCO3)c2ccccc21	16	i	7	1	-3	-12	x	x
NCCCCCc1nnc(SCc2cccc(Cl)c2)o1	-8	i	u	0	0	-9	x	x
Cc1ccc(C(=O)Nc2cccc(C(=O)NCc3ccco3)c2)cc1	12	i	2	0	0	-7	34	103	Aptamer quench 1=6.2
Cc1ccc(S(=O)(=O)N2CCN(C(=O)COC(=O)CCOc3ccccc3)CC2)c(C)c1	10	x	5	63*	0	-2	-3	100
C=CCOc1ccc(C(=O)CC)cc1OC	-1	i	0	93*	0	-18	4	100
O=C(Nc1nc2ccccc2s1)C1CCCO1 (centres undefined)	-10	i	-4	0	0	2	x	x
CCn1cc(CNC(=O)C2C3CCC(C3)C2C(=O)O)cn1 (centres undefined)	-5	i	3	40	0	-4	3	102
CC(C)Cc1ccc(C#N)c(SCC(N)=O)n1	-10	i	-1	75*	0	-4	2	91
CCN1/C(=C/C=C/c2sc3ccccc3[n+]2CC)Sc2ccccc21	66*	i	-1	100*	0	100*	101*	94	Aptamer quench 1=-1.3
O=C(Cc1ccccc1F)Nc1ccc(S(=O)(=O)N2CCCC2)cc1	1	x	-1	1	0	5	x	x
C=CCOc1ccc(Br)cc1CNC(C)(C)C	-3	i	-5	0	0	-21	x	x
CC1CC(C)CN(C(=O)c2cn(C)c3ccc(S(=O)(=O)N(C)C)cc3c2=O)C1 (centres undefined)	-3	i	0	86*	0	-9	1	103
CCOCCCNC(=O)C(NC(=O)C1CCC(=O)N1)c1ccc(C)cc1 (centres undefined)	-5	i	-2	45*	0	-2	3	95
CCOC(=O)C1(Cc2ccccc2C)CCCN(C(=O)c2sccc2C)C1 (centres undefined)	-4	x	-3	0	0	3	x	x
CC1CC1C(=O)OCC(=O)N(C)c1c(N)n(Cc2ccccc2)c(=O)[nH]c1=O (centres undefined)	-2	i	-2	2	0	-14	x	x
O=C(O)CC(NC(=O)C12CC3CC(CC(C3)C1)C2)c1ccc(F)cc1 (centres undefined)	-1	i	2	88*	0	-1	1	95
CC(=O)N/N=C(\C)c1ccc2c(c1)OCCO2	3	i	-4	72*	0	5	-4	96
Cc1oc(-c2ccc(Cl)cc2)nc1CN1CCCC(C(=O)NCc2ccco2)C1 (centres undefined)	7	i	3	3	0	5	-2	97
S=c1nccc(-c2ccc(Cl)cc2)[nH]1	x	i	-1	0	0	x	x	x
CC(C)(C)OC(=O)N1CCC(c2cc(=O)n3[nH]c(-c4ccc(Cl)cc4)cc3n2)CC1	6	i	-6	88*	0	4	-26	94
CCCCn1c(N)c(N(CCOC)C(=O)COC(=O)c2cc(CCC)c(C)s2)c(=O)[nH]c1=O	11	i	x	0	0	-5	x	x
Cn1ccc2cc3c(cc21)CCN3C(=O)Nc1cccnc1	-11	x	10	57*	0	-25	-13	72
O=C(CSc1ccccc1)Nc1ccccc1C(=O)N1CCCC1	11	i	-3	1	0	-1	x	x
COc1cc(S(=O)(=O)n2cnc3ccccc32)ccc1Br	-2	i	-5	62*	0	x	0	99
SMILES	Rtt109 Vps75	Rce1 inhib	HDAC3 inh	GRK2 aptamer HTS	Efflux pump inh	ALR inh	GRK2 inh confirm	FAM quench CP1	others
O=C1CCC/C(=N/NC(=O)c2cc(NS(=O)(=O)c3cccs3)cc(NS(=O)(=O)c3cccs3)c2)C1	-4	i	7	0	0	44	x	x
CN(C)CCNC(=O)C(=O)Nc1cc2c3c(c1)CCN3C(=O)CC2	-4	i	8	2	0	6	x	x
O=C(O)CCCN1C(=O)/C(=C\c2ccccc2OCc2ccccc2)SC1=S	2	i	4	2	0	13	x	x
CCOc1ncccc1C(=O)OCC(=O)Nc1ccc2c(c1)CCC2	-9	x	4	24	0	15	0	108
Cc1c(C(=O)N2CCC(C(N)=O)CC2)oc2ccc(Br)cc12	-1	i	-4	7	0	-22	x	x
C=CCNS(=O)(=O)NC(=O)C1=C(N2CCCC2)COC1=O	-4	x	-3	1	0	0	x	x
CC(=O)c1cccc(NC(=O)c2cc(-c3ccc(F)cc3)on2)c1	-20	i	4	0	-1	x	-1	97
O=C(CSc1cn(CC(=O)N2CCOCC2)c2ccccc12)N1CCOCC1	1	i	-7	2	0	-1	x	x
CC(C)(C)c1ccc(C(=O)c2c[nH]c(C(=O)NCCc3ccccn3)c2)cc1	-4	i	6	7	0	2	x	x
Cc1ccn2c(NC3CCCC3)c(-c3cccs3)nc2c1	-7	i	-12	0	0	64	x	x
C[C@H](NC(=O)c1[nH]cnc1C(=O)Nc1cccc(Cl)c1)c1ccccc1	-1	x	-7	1	0	-4	2	104
CCN(CC)c1ccc(C(=S)NCc2ccccc2)cc1	5	i	1	1	0	x	x	x
Cc1cc2cc(CN3C(=O)c4ccccc4C3=O)ccc2n1C	x	x	9	46*	0	1	34	95
O=C(/C=C/c1ccco1)OCC(=O)N1CCCCC1	-10	x	10	76*	0	2	48*	93	Aptamer quench 1=-2.7
COc1ccccc1CCC(=O)OCC(=O)NC1CCCC1	-8	i	-3	1	0	4	x	x
NC(=O)c1cc[n+](CC2=C(C(=O)O)N3C(=O)[C@@H](NC(=O)C(c4ccccc4)S(=O)(=O)[O-])[C@H]3SC2)cc1 (some centres undefined)	2	i	12	85*	0	x	99*	96	Aptamer quench 1=-7.8

Screening results (PubChem BioAssay)
